Bioassay records deposited in PubChem BioAssay by National Center for Advancing Translational Sciences (NCATS).
Luc counter = blocks Kinase-Glo luciferase, a counter-screen artifact | Q27757 | Kinase-Glo luciferase, ATP luminescence, 8 min | Potency, µM (series often up to 38.3 µM), without a hit: top-dose activity change, negative = inhibition, usual class: inhibitors | hit rate 0.28% among 200,000 | AID 1379; note: % is set by controls: 0 for no effect and ±100 for the full control effect; nearly all actives have a fitted effect of over 60% in size
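Kinase-Glo luciferase light output from ATP and luciferin was measured with 10 uM ATP, within the enzyme's linear range. Buffer: 50 mM imidazole pH 7.2, 50 mM KCl, 7 mM MgCl2, 0.01% Tween 20, 0.05% BSA; luminescence read after 8 min at ambient temperature.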
NPC1 prom act = activates the NPC1 promoter | Huh7 NPC1 promoter luciferase reporter, 24 h | Potency, µM (highest dose often 9.22 µM), for the others: at the highest dose activation, hits mostly activators | hit rate 2.4% among 320,000 | AID 485313; note: % of control where 0% means no effect; nearly all actives have a fitted effect of over 60% in size
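Cells: Huh7 expressing luciferase under the NPC1 promoter, 1500/well. Seeded 2 h, compound added, incubated 24 h at 37 °C. Luciferase reagent, 10 min ambient, then luminescence.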
ELG1 genotox = inducers of genotoxicity in HEK293T ELG1-luciferase cells. HEK293T ELG1-luciferase reporter, luminescence, 16 h. Potency, µM (highest dose often 46 µM), for inactives: at the top dose activity change, positive = activation, hits mostly activators. hit rate 1.3% among 330,000. AID 504466; note: % of control where 0% means no effect; nearly all actives have a fitted effect of over 60% in size
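Screening used a luciferase reporter fused to human ELG1 in HEK293T cells. Luminescence was read on a CCD plate imager after 16 hr exposure and 30 min ONE-Glo incubation.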
Rab9 promoter act = activates the Rab9 promoter. Potency, µM (titrated, usually from 9.22 µM), for the others: at the highest dose activation, negative = inhibition, actives largely listed as activators. AID 485297. hit rate 2.8% among 320,000. Huh7 Rab9 promoter-luciferase reporter, luminescence, 24 h; note: % of control where 0% means no effect; nearly all actives have a fitted effect of over 60% in size
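Promoter activation is measured as luciferase luminescence in Huh7 cells stably transfected with a Rab9 promoter–luciferase construct, following 24 h compound exposure at 37 °C and 10 min reagent incubation at ambient temperature.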
SMN2 splice up = increases expression of the SMN2 splice variant. Potency, µM (titrated, usually from 46.1 µM), for inactives: top-dose activity change, positive = activation, usual class: activators. AID 1458. hit rate 2.8% among 210,000. HEK293 SMN2-luciferase splicing reporter, luminescence, 30-36 h; note: % of control where 0% means no effect; nearly all actives have a fitted effect of over 55% in size
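qHTS luciferase splicing reporter: luminescence rises when SMN2 exon 7 is included in transfected HEK293 cells. Compound exposure lasted 30-36 h at 37C, with 4.5 mM final sodium butyrate as control, followed by a ONE-Glo read.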
FLuc modulator = counter-screen for miR-21 project: firefly luciferase inhibitors or activators; purified FLuc, Km substrates, luminescence inhibition; Potency, µM (doses to about 57.5 µM), for the others: at the highest dose activity change, negative = inhibition, actives largely listed as inhibitors; hit rate 6.9% among 360,000;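 note: plate controls were vehicle for no effect and reference inhibitor for full effect; nearly all actives have a fitted effect of over 55% in size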
Target sequence (P08659 whole entry, looked up): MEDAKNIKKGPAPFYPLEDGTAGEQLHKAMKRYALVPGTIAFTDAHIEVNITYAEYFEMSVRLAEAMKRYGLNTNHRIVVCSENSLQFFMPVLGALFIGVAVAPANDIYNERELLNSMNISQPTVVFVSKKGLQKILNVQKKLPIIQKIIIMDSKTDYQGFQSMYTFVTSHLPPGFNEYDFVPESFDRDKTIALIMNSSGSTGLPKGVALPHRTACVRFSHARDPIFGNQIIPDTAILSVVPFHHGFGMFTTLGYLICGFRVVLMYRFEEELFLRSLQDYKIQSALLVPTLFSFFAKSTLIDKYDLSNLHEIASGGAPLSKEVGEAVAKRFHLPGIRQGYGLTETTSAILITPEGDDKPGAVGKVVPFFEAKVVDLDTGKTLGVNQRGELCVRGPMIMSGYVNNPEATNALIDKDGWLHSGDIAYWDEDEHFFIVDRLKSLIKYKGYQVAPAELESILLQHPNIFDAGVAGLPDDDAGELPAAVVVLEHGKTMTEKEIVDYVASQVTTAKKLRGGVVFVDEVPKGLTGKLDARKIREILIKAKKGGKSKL
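Biochemical qHTS of compounds, final roughly 60 µM downward over six points, against 10 nM purified firefly luciferase using Km concentrations of substrates (10 uM D-luciferin, 10 uM ATP) in Tris acetate pH 7.5 buffer; luminescence output.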
* hit, by the source's call; [ ] = remark or other dose. This is a sample that favours compounds with a hit; in the whole collection about 7.3% have one here. Calls come from the whole dose curve; as a rule, active = well fitted curve in the direction sought with a large enough effect; inconclusive = small, poorly fitted or top-dose-only effect, or another doubt; inactive = no such curve, though single readings can be large; an effect the other way counts as inactive or inconclusive. Potency is the fitted concentration of half-maximal effect.

`COc1ccc(NC(=O)c2cc3ccccc3oc2=O)c(OC)c1` gave NPC1 prom act 2.82µM*, ELG1 genotox inconclusive, Rab9 promoter act 2.82µM* and FLuc modulator inconclusive.
COc1cc(C=O)ccc1OCc1cccc(Br)c1 was read as Luc counter 3.3%, NPC1 prom act -3.2%, ELG1 genotox inconclusive, Rab9 promoter act -5.9%, SMN2 splice up 14.1µM* and FLuc modulator 7.57µM*.
For CNC(=O)C1CCC(Cn2c(=O)c3sccc3n(CC(=O)Nc3cc(C)cc(C)c3)c2=O)CC1 (stereo unspecified) the results were FLuc modulator -1.8%.
Screening C/C(=N\NC(=O)c1ccc(N/N=C(\C)c2ccc(O)cc2)cc1)c1ccc(O)cc1 returned NPC1 prom act inconclusive, ELG1 genotox 0.2%, Rab9 promoter act inconclusive and FLuc modulator 4.78µM*.
`O=C(c1ccc(S(=O)(=O)Nc2cccc(C(F)(F)F)c2)cc1)N1CCC1` gave NPC1 prom act -0.6%, ELG1 genotox -9.5%, Rab9 promoter act 5.8% and FLuc modulator inconclusive.
`O=C(Nc1cccc(-c2cn3ccccc3n2)c1)c1cccs1` gave Luc counter -1.8%, NPC1 prom act 20.9%, ELG1 genotox inconclusive, Rab9 promoter act 13.0% and FLuc modulator 3.38µM*.
Screening COc1cc(/C=C2/SC(=S)N(CC3CCCO3)C2=O)ccc1O (stereo unspecified) returned Luc counter -10.4%, NPC1 prom act -0.7%, ELG1 genotox 16.0%, Rab9 promoter act -2.7%, SMN2 splice up 4.3% and FLuc modulator 10.7µM*.
`CCOC(=O)c1cccc(NC(=O)C2CCN(S(=O)(=O)c3ccc4c(c3)oc(=O)n4C)CC2)c1` gave SMN2 splice up -30.4% and FLuc modulator 0.6%.
Screening CC1(C)CC(=O)c2cc(-c3nc(-c4ccccc4)cs3)c(=O)[nH]c2C1 returned SMN2 splice up -1.6% and FLuc modulator 1.5%.
Cc1ccc(NC(=O)Cn2sc3nc(C)cc(C)c3c2=O)c(Cl)c1 was read as NPC1 prom act 2.9%, ELG1 genotox 0.8%, Rab9 promoter act -3.9% and FLuc modulator 10.7µM*.
COc1ccc(-n2ccnc(NCc3ccc(Cl)cc3)c2=O)cc1 was read as FLuc modulator 1.2%.
Screening COc1ccc(N2CCN(C(=O)c3cc4c(C)nc5ccccc5c4o3)CC2)cc1 returned NPC1 prom act -3.9%, ELG1 genotox -5.6%, Rab9 promoter act -3.3% and FLuc modulator -0.9%.
`CC(=O)c1c(C)[nH]c(C(=O)Nc2cc(S(=O)(=O)N3CCCCC3)ccc2C)c1C` gave NPC1 prom act -3.6%, ELG1 genotox 11.8%, Rab9 promoter act 0.7% and FLuc modulator 3.8%.
COC(=O)c1ccc(N2NC(=O)/C(=C/c3cc(OC)c(O)c(OC)c3)C2=O)cc1 was read as NPC1 prom act 2.5%, ELG1 genotox -0.4%, Rab9 promoter act -8.5%[1.84 µM] and FLuc modulator 8.49µM*.
Screening c1csc(-c2nnc3ccccn23)c1 returned Luc counter 4.2%, NPC1 prom act 0.0%, ELG1 genotox -0.9%, Rab9 promoter act 1.8%, SMN2 splice up 0.0028µM* and FLuc modulator -2.9%.
`Cc1ccc(NC2=Nc3ccccc3CS2)cc1` gave NPC1 prom act 0.316µM*, ELG1 genotox inconclusive, Rab9 promoter act 0.316µM* and FLuc modulator 0.477µM*.
CC(=O)Nc1ccc(S(=O)(=O)Nc2cccc(-c3cn4c(n3)SCC4)c2)cc1 was read as Luc counter 1.1%, NPC1 prom act 0.8%, ELG1 genotox 0.4%, Rab9 promoter act -9.3%, SMN2 splice up -30.2% and FLuc modulator 3.6%.
`CCCN(CCC)C(=O)Cn1c(=O)n(-c2cccc(C(F)(F)F)c2)c(=O)c2c(C)c(C)sc21` gave SMN2 splice up -1.5% and FLuc modulator -1.2%.
`CCOC(=O)c1cc2c(nc1NC(=S)NCc1ccccc1)CCCC2` gave Luc counter -2.4%, NPC1 prom act inconclusive, ELG1 genotox inconclusive, Rab9 promoter act inconclusive, SMN2 splice up 11.2µM* and FLuc modulator inconclusive.
Cc1ccc(S(=O)(=O)NCc2ccccc2)cc1C(=O)N1CC(C)CC(C)C1 (stereo unspecified) was read as NPC1 prom act -2.0%, ELG1 genotox -2.7%, Rab9 promoter act -13.1% and FLuc modulator 1.7%.
For Cc1noc2nc(C(=O)O)nc(N3CCCCC3)c12 the results were SMN2 splice up 0.1% and FLuc modulator -8.9%.
Screening Cc1ccccc1Nc1nc(-c2sc(NC(=O)c3ccccc3)nc2C)cs1 returned Luc counter -8.4%, NPC1 prom act 0.7%, ELG1 genotox 0.0%, Rab9 promoter act -4.2%, SMN2 splice up 1.9% and FLuc modulator 8.49µM*.
COc1ccc(-c2nnc(NC(=O)c3ccc(F)cc3)o2)cc1 was read as Luc counter 1.5%, NPC1 prom act -8.2%, ELG1 genotox 1.2%, Rab9 promoter act -9.5%, SMN2 splice up -29.7% and FLuc modulator 1.4%.
For CSc1ccc(/C=N/n2c(C)nnc2C)cc1 the results were Luc counter 3.0%, NPC1 prom act -10.0%, ELG1 genotox 9.9%, Rab9 promoter act -6.0%, SMN2 splice up 10.4% and FLuc modulator -4.1%.
`Cc1ccccc1Nc1nnc(SCC(=O)Nc2ccccc2[N+](=O)[O-])s1` gave Luc counter 0.4%, NPC1 prom act -0.6%, ELG1 genotox -1.1%, Rab9 promoter act 17.5%, SMN2 splice up -2.8% and FLuc modulator -13.8%.
`CCc1noc(C)c1C(=O)Nc1nc(-c2ccccc2)c(C(C)=O)s1` gave NPC1 prom act -0.8%, ELG1 genotox -2.4%, Rab9 promoter act -8.5% and FLuc modulator 15.1µM*.
Screening O=c1cc(-c2ccco2)oc2ccc(Cl)cc12 returned Luc counter -3.3%, NPC1 prom act 27.1%, ELG1 genotox inconclusive, Rab9 promoter act 24.9%, SMN2 splice up 17.9% and FLuc modulator -5.6%.
Screening O=c1oc(-c2ccc(Br)cc2)nc2ccccc12 returned NPC1 prom act 2.24µM*, ELG1 genotox inconclusive, Rab9 promoter act 3.16µM* and FLuc modulator inconclusive.
CCc1ccc2nc(NC(=O)C3CSC4(C)CCC(=O)N34)sc2c1 (stereo unspecified) was read as NPC1 prom act 15.3%, ELG1 genotox inconclusive, Rab9 promoter act 9.3% and FLuc modulator 12µM*.
